# Only some compounds are listed: those with a hit (about 4% of all), similar ones and a draw of the others.
# HEK293 cAMP ctrl: raises cAMP in parental HEK293 cells, TSHR agonist counter-screen. actives 2.5% (n = 73,000). Potency, µM (highest dose often 57.1 µM), for inactives: at the top dose activation, actives largely listed as activators. parental HEK293 CNG cAMP sensor, membrane potential fluorescence; also: % of control where 0% means no effect; nearly all actives have a fitted effect of over 55% in size
#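 Parental HEK 293 cells stably expressing a modified CNG channel (no TSHR) report cAMP rise as membrane depolarization. Membrane potential dye with 100 uM RO 20-1724 was loaded for 60 min at room temperature, then compound added for 30 min; fluorescence read at 590 nm.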
# GBA mod: modulators of human glucocerebrosidase; P04062; purified enzyme, resorufin glucoside fluorescence (screen aimed at inhibitors), 20 min; Potency, µM; actives 1.1% (n = 48,000); AID 360; in the data active = potency below about 15 µM; inconclusive = mostly about 16 µM to 33 µM;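 also: the screen sought inhibitors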
#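 Normal human glucocerebrosidase (0.2 nM final) was assayed with resorufin β-D-glucopyranoside (30 uM final) in 50mM citric acid/KH2PO4, 10mM sodium taurocholate, 0.01% tween-20, pH 5.9. Compounds were titrated; fluorescence (Ex 548, Em 600) read after 20 min at RT.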
# Casp7 inh: blocks human caspase-7 allosterically or competitively. P55210. Potency, µM (titrated, usually from 57.5 µM), for the others: at the highest dose activity change, negative = inhibition, most hits filed as inhibitors. AID 889. recombinant caspase-7, Ac-DEVD-AFC fluorescence rate. actives 0.02% (n = 75,000); active = well fitted inhibition curve with a large enough effect in the main read-out, with a control signal flat, not every such curve was filed as active; inconclusive = small, poorly fitted or top-dose-only effect, or a change in a side signal; also: % of control where 0% means no effect
# TSHR agonist: TSH receptor (human) agonism; P16473; Potency, µM (titrated, usually from 57.1 µM), for inactives: at the highest dose activation, actives largely listed as activators; actives 0.48% (n = 73,000); HEK293-CNG-TSHR cells (CNG channel as cAMP sensor), membrane potential dye, cAMP; AID 926; active = well fitted activation curve with a large enough effect in the main read-out, with a control signal flat, not every such curve was filed as active; inconclusive = small, poorly fitted or top-dose-only effect, or a change in a side signal; inactive = no such curve, though single readings can be large or run the other way; % of control where 0% means no effect;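 also: the control signal comes from parental cells without the receptor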
# Target sequence (P16473 whole entry, looked up): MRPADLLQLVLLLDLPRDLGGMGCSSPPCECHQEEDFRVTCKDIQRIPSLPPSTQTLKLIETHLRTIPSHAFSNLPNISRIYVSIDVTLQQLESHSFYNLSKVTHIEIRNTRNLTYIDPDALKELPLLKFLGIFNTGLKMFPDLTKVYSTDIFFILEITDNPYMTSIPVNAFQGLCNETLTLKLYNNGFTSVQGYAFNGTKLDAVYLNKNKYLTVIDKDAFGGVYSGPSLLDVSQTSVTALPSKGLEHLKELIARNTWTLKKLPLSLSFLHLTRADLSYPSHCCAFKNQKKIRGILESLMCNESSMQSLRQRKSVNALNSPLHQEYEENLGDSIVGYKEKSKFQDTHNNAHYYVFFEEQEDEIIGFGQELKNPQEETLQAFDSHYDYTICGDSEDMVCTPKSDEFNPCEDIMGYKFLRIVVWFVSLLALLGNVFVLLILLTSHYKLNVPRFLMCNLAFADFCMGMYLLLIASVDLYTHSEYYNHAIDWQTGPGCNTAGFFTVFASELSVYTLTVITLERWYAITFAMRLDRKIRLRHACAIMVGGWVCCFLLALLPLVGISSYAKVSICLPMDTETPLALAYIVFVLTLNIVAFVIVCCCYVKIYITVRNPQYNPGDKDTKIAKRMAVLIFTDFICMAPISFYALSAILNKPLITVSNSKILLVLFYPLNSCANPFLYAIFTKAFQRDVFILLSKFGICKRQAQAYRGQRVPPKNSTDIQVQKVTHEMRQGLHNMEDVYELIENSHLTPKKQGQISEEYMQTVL
#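 HEK 293 cells stably expressing TSHR and a modified CNG channel, with CNG-only parental cells as counterscreen, were preloaded 60 min at room temperature with membrane potential dye containing 100 uM RO 20-1724. Compound exposure was 30 min, and depolarization was read as fluorescence at 590 nm.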
# Bst PK mod: pyruvate kinase (B. stearothermophilus) modulation; actives 1.2% (n = 51,000); AID 361; Potency, µM; purified pyruvate kinase, luminescence ATP production; ribose 5-phosphate activator present at AC10; in the data active = potency below about 11 µM; inconclusive = mostly about 12 µM to 25 µM;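 the screen sought inhibitors and activators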;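 also: scaled between full activation by ribose 5 phosphate and full inhibition by luteolin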
# Casp1 inh: allosteric or competitive inhibitors of human caspase-1. Caspase-1 enzyme, Ac-WEHD-AFC fluorogenic rate. Potency, µM (titrated, usually from 57.5 µM), inactives show top-dose activity change, negative = inhibition, hits mostly inhibitors. actives 0.03% (n = 75,000). P29466;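 also: plate controls were vehicle for no effect and no substrate for full effect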
# An asterisk follows results filed as active; u = inconclusive; x = not tested or not shown; [ ] = dose if it differs, or a comment. Unless noted, calls follow the shape of the dose curve; as a rule, active = well fitted curve in the direction sought with a large enough effect; inconclusive = small, poorly fitted or top-dose-only effect, or another doubt; inactive = no such curve, though single readings can be large; an effect the other way counts as inactive or inconclusive. Potency is read from the fitted curve at half-maximal effect.
SMILES,HEK293 cAMP ctrl,GBA mod,Casp7 inh,TSHR agonist,Bst PK mod,Casp1 inh
CN1/C(=C\C(=O)c2ccco2)C(C)(C)c2ccccc21,20µM*,>76.9,u,u,>57,x
Cn1cc(S(=O)(=O)Nc2ccc(F)cc2F)c(=O)n(C)c1=O,19.2%,x,1.6%,2.51µM*,x,1.7%
CCOCCCNS(=O)(=O)c1ccc2c(c1)CCN2C(C)=O,11.4%,>76.9,0.5%,-1.6%,>57,-1.3%
COC(=O)[C@@]1(Cc2ccccc2)C=C[C@@H](C)N1C(=O)c1ccccc1,31.6µM*,x,-6.3%,u,x,-2.6%
c1csc(CNc2ncnc3sccc23)c1,u,>76.9,1.0%,u,>57,-0.8%
COC(=O)[C@@]1(Cc2ccccc2)[C@H]2c3cc(C(=O)N4CCCC4)n(C)c3C[C@H]2CN1C(=O)c1ccccc1,u,x,-2.8%,u,x,-1.1%
O=C(CCCC(=O)N1CCCc2ccccc21)N1CCCc2ccccc21,23.6%,x,-0.9%,28.0%,x,-1.1%
COC(=O)CCCC(=O)O,u,x,-0.6%[11.5 µM],u,x,-4.5%[11.5 µM]
CCc1ccc2oc(-c3cc(N)ccc3Cl)nc2c1,-13.6%,>76.9,-2.1%,-19.0%,2.87*,-3.3%
C(=C\c1ccccc1)/CSc1nnc(-c2ccccn2)n1Cc1ccco1,20µM*,>76.9,-3.2%,u,>57,-2.3%
COc1ccc(C(=O)Nc2ccc(Cl)cc2C(=O)NCc2ccco2)cc1OC,25.1µM*,x,-1.1%,u,x,-4.1%
Brc1ccccc1-c1nnc(CSc2nnnn2-c2ccccc2)o1,20.5%,x,-8.8%,-1.9%[11.4 µM],>11.4,-1.6%
O=C(O)[C@@H]1[C@@H](C(=O)NCc2ccccn2)[C@@H]2C=C[C@@H]1O2,-13.9%[11.4 µM],x,-0.6%[11.5 µM],3.1%[11.4 µM],x,4.4%[11.5 µM]
COc1ccc(NC(=O)c2ccccc2NC(=O)c2ccco2)c(OC)c1,8.5%[11.4 µM],x,-1.6%,16.7%[11.4 µM],x,-1.7%
COC(=O)[C@@]1(Cc2ccccc2)[C@H]2c3cc(C(=O)N4CCCC4)n(Cc4ccccc4)c3C[C@H]2CN1C(=O)c1ccccc1,1.26µM*,x,-7.6%,u,x,-2.7%
O=C(O)c1ccccc1NS(=O)(=O)c1ccc(F)c(Cl)c1,-0.2%,x,0.0%,-4.8%,x,-1.0%
CN(Cc1ccco1)c1ncnc2ccc(-c3ccc4c(c3)OCO4)cc12,15.8µM*,x,-4.9%,u,x,-3.1%
COc1ccc(N/C=C(\C#N)c2nc3ccccc3n2C)c(OC)c1,x,x,x,x,10.2*,x
c1ccc(-c2nn3c(C4COc5ccccc5O4)nnc3s2)cc1 (stereo unspecified),8.6%,>76.9,0.2%,19.5%,>57,0.0%
O=c1c(-c2cccs2)nc2cncnc2n1-c1ccccc1,25.1µM*,x,u,u,x,x
CCOC(=O)N1CC=C2C(C#N)=C(N)C(C#N)(C#N)[C@H](c3ccccc3OCC)[C@H]2C1,u,8.55*,-8.6%,u,>57,-10.7%
c1ccc2c(c1)Cn1c-2nc2ccccc21,15.8µM*,u,-1.2%,u,u,-3.4%
CN(Cc1ccco1)c1ncncc1-c1ccc2c(c1)OCO2,18.1%,x,-3.1%,25.1µM*,x,-3.5%
CN(C)c1ccc(-c2cncnc2N(C)Cc2ccco2)cc1,-3.1%,x,-5.9%,x,x,-4.9%
COc1c(F)c(F)c(C(=O)Nc2ccc(NC(=O)c3ccco3)cc2)c(F)c1F,-8.2%,1.52*,-2.8%,-8.4%,>57,-0.2%
SMILES,HEK293 cAMP ctrl,GBA mod,Casp7 inh,TSHR agonist,Bst PK mod,Casp1 inh
O=C(NCc1cccnc1)[C@@H]1[C@@H](C(=O)O)[C@H]2CC[C@@H]1O2,u,x,-0.8%[11.5 µM],u,x,-2.4%[11.5 µM]
COc1ccc2oc(-c3ccc(O)cc3)cc(=O)c2c1,u,x,-13.0%,u,x,-6.0%
COc1ccc(CN(C)CCc2ccccn2)cc1OC,4.0%,>76.9,9.6%,5.5%,>57,0.8%
Nc1ccc(S(=O)(=O)NCCS(=O)(=O)O)cc1,8.3%[11.4 µM],x,1.2%[11.5 µM],-1.5%[11.4 µM],x,-2.2%[11.5 µM]
Cc1cccc(-n2ncc3c(NCc4cccs4)ncnc32)c1,2.2%,14.5*,-5.0%,-3.2%,x,-3.0%
Cc1ccc(Nc2ncnc3nc[nH]c23)cc1Cl,25.1µM*,x,-8.9%,u,x,-8.1%
OCCN(CCO)c1ncnc2c1sc1nc(N3CCOCC3)c3c(c12)CCCC3,x,x,x,x,>25.6,x
CCc1cccc2nc3c(c([Si](CC)(CC)CC)c12)Cn1c-3cccc1=O,25.1µM*,x,u,u,x,x
CCOC(=O)C1=C(N)OC2=C(C(=O)CC(C)(C)C2)C1c1ccco1 (stereo unspecified),25.1µM*,>76.9,0.2%,u,>57,-0.6%
Cn1c(=O)c2[nH]c(CCC(=O)O)nc2n(C)c1=O,1.3%[11.4 µM],x,1.0%[11.5 µM],-7.4%[11.4 µM],x,-2.6%[11.5 µM]
O=S(=O)(NC1CCCC1)c1ccc(S(=O)(=O)NC2CCCC2)cc1,9.4%,>76.9,1.3%,-3.3%,>57,-1.2%
COc1ccc(-c2noc(Cc3ccc(Cl)cc3)n2)cc1OC,28.8%,x,-5.4%,25.1µM*,x,-2.3%
CC(C)Cn1c(SCC(=O)NC(=O)NC2CCCC2)nc2ccccc21,31.6µM*,u,-3.8%,u,>57,-0.6%
NC(N)=NC[C@H](N)C(=O)O,u,x,0.1%[11.5 µM],u,x,-1.4%[11.5 µM]
O=C(OCc1c(Cl)cccc1Cl)c1cccnc1,9.9%,>76.9,-1.5%,18.7%,9.23*,-1.1%
c1ccc(Nc2nc(-c3ccoc3)nc3ccccc23)cc1,u,x,-11.8%,u,x,-6.1%
CC(=O)Nc1cccc(Cn2cccn2)c1,20µM*,>76.9,0.4%,u,>57,0.5%
CCCc1ccc(Oc2cn[nH]c2-c2ccc(O)cc2O)cc1,-3.1%[11.4 µM],x,-11.8%,-13.1%[11.4 µM],x,-9.5%
CC1Cn2c(nnc2-c2ccc(F)cc2)S1 (stereo unspecified),3.98µM*,x,0.7%,u,x,-3.9%
O=C(O)c1nnsc1-c1ccc(-c2snnc2C(=O)O)cc1,8.5%[11.4 µM],x,-2.4%[11.5 µM],-5.5%[11.4 µM],x,-2.1%[11.5 µM]
COc1ccc(Cl)cc1C(=O)N(Cc1nc(-c2cccc(C)c2)no1)C(C)C,11.5%[11.4 µM],x,-3.8%,25.1µM*,x,-0.8%
CCNCCNC(=O)c1c(O)c2ccccc2n(CC)c1=O,u,>76.9,1.1%,u,>57,0.1%
O=C(CSc1nnnn1Cc1ccccc1)c1ccccc1,31.6µM*,>76.9,1.9%,u,>57,-1.3%
COc1ccccc1NC(=O)c1cc(Cl)ccc1NC(=O)c1ccco1,25.1µM*,>76.9,0.4%,u,>57,-4.0%
